Assay results from ChEMBL document CHEMBL4513216, “Probing the Open Global Health Chemical Diversity Library for Multistage-Active Starting Points for Next-Generation Antimalarials” (ACS Infect Dis, 2020).
The campaign covered roughly 65,000 compounds. About 2,100 (3.2%) showed an effect of 50% or more. The median lay at about -52%. The sample as a whole holds a higher share of strong results than the screen did.

test system: Plasmodium falciparum; experiment: Screen against P. falciparum Asexual Blood Stage (ABS), at 5uM; format: functional, Dd2; settings: tested at 5 uM

Point of comparison: `CCn1ccnc1CNCC(c1ccc(C)s1)N1CCOCC1` (stereo not given), INHIBITION 54.1%. Against it:
- COCC1CN(C(=O)Cc2ccccn2)Cc2ncnn2C1 (stereo not given) — lower, -70.5%
- Cc1cc(C(=O)N2CCN(c3nc4c(C(C)C)cccc4s3)CC2)on1 — lower, 35.8%
- COCCOCC(=O)Nc1ccc(F)cc1C — lower, -33.5%
- Cc1nc(CN2CCC(c3nc4cc(Cl)ccc4o3)CC2)oc1C — lower, -53.1%
- Cc1noc(C)c1CN1CCC(c2nc3cc(Cl)ccc3o2)CC1 — higher, 58.5%
- CC(C)(C)c1nc(CN2CCC(c3nc4cc(Cl)ccc4o3)CC2)no1 — lower, -67.9%
- O=C([C@@H]1COC[C@H]2CN(C3CCCC3)C[C@H]21)N1CCC(F)CC1 — lower, -68.8%
- CN1CCN(C(=O)c2nc3c(o2)CN(C(=O)c2cccnc2)C3)CC1 — lower, -0.0268%
- O=C(CSC1=NS(=O)(=O)c2cc(F)ccc2N1)Nc1ccc(Cl)c(Cl)c1 — lower, -21.5%
- O=C(N1CCOCC1)N1CCC2(CC1)CN(c1ccccn1)CCO2 — lower, -99.6%
- Cc1ccc(C(CNCc2ccc(C#N)cc2)N2CCOCC2)s1 (stereo not given) — lower, 52.3%
- Cc1ccc(C(CNCc2ncc[nH]2)N2CCOCC2)s1 (stereo not given) — lower, 34.5%
- Cc1ccc(C(CNCc2cccn2C)N2CCOCC2)s1 (stereo not given) — lower, -38.5%
- O=C(CCn1cccn1)NCC(c1cccs1)N1CCOCC1 (stereo not given) — lower, -64.1%
- Cc1ccc(C(CNCc2nccn2C)N2CCOCC2)s1 (stereo not given) — lower, -28.6%
- CCCn1cc(CN2CCOCC2c2[nH]ncc2C)cn1 (stereo not given) — lower, -155%
- Cc1ccc(C(CNCc2cnn(C(C)C)c2)N2CCOCC2)s1 (stereo not given) — lower, 35.9%
- CCCn1cc(CNCC(c2ccc(C)s2)N2CCOCC2)cn1 (stereo not given) — higher, 56.8%
- CCn1cc(CNCC(c2ccc(C)s2)N2CCOCC2)cn1 (stereo not given) — higher, 65.7%
- Cc1ccc(C(CNCC2CC2)N2CCOCC2)s1 (stereo not given) — lower, 26.8%
- Cc1ccc(C(CNCc2ccncc2)N2CCOCC2)s1 (stereo not given) — lower, -40.9%
- CCCOc1ccc(CNc2cncc(-n3cccn3)n2)cc1 — lower, -99.4%
- Cc1ccc(N2CCC3(CCCN(C(=O)c4cccnc4)C3)C2)nn1 (stereo not given) — lower, -0.21%
- O=C(O)c1cccc2c(Br)cccc12 — lower, -180%
- Cn1cnc2c1CCN(Cc1csc(-c3ccccc3F)n1)C2 — lower, -58%
- O=C(c1ccc2c(c1)CCCC2)N1CCN(c2cnccn2)CC1 — lower, 45%
- CCS(=O)(=O)N1Cc2ccccc2CC1C(=O)OCc1cc(C)no1 (stereo not given) — lower, -132%
- Cc1cc(C(F)(F)F)nc(CNC(=O)CCn2cccn2)n1 — lower, -223%
- O=C([C@@H]1CCO[C@@H]2CCN(Cc3cccs3)C[C@H]21)N1CCCCO1 — lower, -36.6%
